Bioassay records deposited in PubChem BioAssay by National Center for Advancing Translational Sciences (NCATS).
Shown are actives, neighbours in structure and some others; about 7.3% of the full set was active somewhere.
HCV inh: HCV inhibition; Huh7.5.1 HCVcc-Cre infection, luciferase reporter, 44 h; Potency, µM (titrated, usually from 41.8 µM), for inactives: top-dose activity change, negative = inhibition, most hits filed as inhibitors; hit rate 3.4% among 340,000; further: potency means the concentration at half of the fitted maximal effect
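Reporter virus HCVcc-Cre (~0.5 moi) infects cells exposed to compound; seeding density 1,000 cells/well with 4 h settling beforehand. Luminescence, 15 sec read, taken 44 h post-infection following a 15 min RT substrate incubation.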
FMDV inh: antivirals against foot and mouth disease virus. Potency, µM (highest dose often 57.9 µM), for the others: at the top dose activity change, negative = inhibition, usual class: inhibitors. hit rate 1.2% among 410,000. FMDV antiviral cell-based qHTS; calls by dose curve; tested in HEK293T cells; further: read-out not given here; potency means the concentration at half of the fitted maximal effect; nearly all actives have a fitted effect of over 45% in size
HCMV inh: human cytomegalovirus inhibition | HFF cells, HCMV-luciferase reporter, 72 h; hits give low values | AID 1259415 | hit rate 4.5% among 410,000 | activity change, negative = inhibition, % at 57.5 µM; in the data active means activity change below about -60%; inconclusive means no clear call, values can overlap the other calls; inactive means above about -39%
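Cell-based, HFFs, 1000 cells/well, 16 h 37C; cpds in DMSO + HCMV-luc, MOI 1 PFU/cell; 72 h 37C; OneGlo luminescence after 5 min RT; norm. to buffer vs Salinomycin 10uM.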
AmpC inh no detg: AmpC beta-lactamase inhibition without detergent; hit rate 0.52% among 330,000; Potency, µM (highest dose often 57.1 µM), for inactives: at the highest dose activity change, negative = inhibition, most hits filed as inhibitors; AmpC nitrocefin hydrolysis, absorbance 480 nm, 0.0001% Triton; P00811;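 further: potency means the concentration at half of the fitted maximal effect; plate controls were no compound for no effect and no enzyme for full effect; nearly all actives have a fitted effect of over 20% in size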
Target sequence (P00811 whole entry, looked up): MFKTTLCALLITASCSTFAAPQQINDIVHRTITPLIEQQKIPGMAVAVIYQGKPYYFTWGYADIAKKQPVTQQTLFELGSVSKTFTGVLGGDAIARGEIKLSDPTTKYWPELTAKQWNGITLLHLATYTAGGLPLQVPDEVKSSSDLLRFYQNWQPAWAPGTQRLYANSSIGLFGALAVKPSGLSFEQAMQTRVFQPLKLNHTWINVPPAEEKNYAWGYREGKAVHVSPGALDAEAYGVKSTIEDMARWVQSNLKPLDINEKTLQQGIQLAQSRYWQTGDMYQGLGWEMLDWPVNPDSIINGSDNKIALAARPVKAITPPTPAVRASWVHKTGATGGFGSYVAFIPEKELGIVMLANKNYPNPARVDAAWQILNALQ
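20 mM phosphate pH 7.0 + 0.01% (detergent screen) or 0.0001% Triton X-100; 5.3 nM AmpC reagent; cpd preinc 15 min RT; nitrocefin (800 uM stock) to start; A480 q20 s × 4 min; Activity was normalised to no-enzyme and no-compound control wells.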
AmpC inh detg: inhibitors of E. coli AmpC beta-lactamase with detergent | AmpC hydrolysis of nitrocefin, absorbance 480 nm, 0.01% Triton | Potency, µM (top dose mostly 114 µM), for inactives: top-dose activity change, negative = inhibition, hits mostly inhibitors | hit rate 0.041% among 370,000;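 further: potency means the concentration at half of the fitted maximal effect; 0% = no-compound wells and -100% = no-enzyme wells; nearly all actives have a fitted effect of over 25% in size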
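20 mM phosphate pH 7.0 + 0.01% (detergent screen) or 0.0001% Triton X-100; 5.3 nM AmpC reagent; cpd preinc 15 min RT; nitrocefin (800 uM stock) to start; A480 q20 s × 4 min; Activity was normalised to no-enzyme and no-compound control wells.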
An asterisk follows results filed as active; ? = inconclusive; nt = no result shown; + = active, no number. Unless noted, the call rests on the fitted dose curve; in most records, active means well fitted curve in the direction sought with a large enough effect; inconclusive means small, poorly fitted or top-dose-only effect, or another doubt; inactive means no such curve, though single readings can be large; an effect the other way counts as inactive or inconclusive. Unless noted, on the % scale 0 is the no-effect control and ±100 the full control effect.

SMILES	HCV inh	FMDV inh	HCMV inh	AmpC inh no detg	AmpC inh detg
COc1ccccc1-c1c(C#N)c(N)nc2c1CCc1ccccc1-2	?	32µM*	17	-2%	?
COc1ccc(OCC(=O)Nc2cccc(-c3nc4ccccc4o3)c2)cc1	10µM*	-1%	20	6%	4%
O=C(Nc1ccccc1Cl)N[C@H]1CC[C@@]23CCCN2C(=O)CCC[C@H]3C1Cc1ccccc1 (stereo partly specified)	nt	nt	-12	nt	nt
CCOC(=O)C(NC(=O)c1ccccc1F)(Nc1cc(C)on1)C(F)(F)F (stereo unspecified)	11%	-10%	-94*	-13%	?
Cc1ccc(NC(=O)c2ccccc2[N+](=O)[O-])cc1[N+](=O)[O-]	nt	nt	28	nt	nt
COCCNC(=S)N1CCN(c2nc(-c3ccccc3)cs2)CC1	-20%	-21%	?	106%	?
C=CCC[C@@H](Cc1ccc(F)cc1)C(=O)OC[C@H]1CCCN1C(=O)[C@@H](CC=C)CC(=O)N[C@H](CO)Cc1ccccc1	6%	?	24	238%	nt
CCSc1oc(-c2ccc(F)cc2)nc1S(=O)(=O)c1ccc(C)cc1	nt	-12%	-65*	nt	?
COc1ccc(C(=O)Nc2ccc(C)cn2)cc1S(=O)(=O)N1CCCc2ccccc21	4.5µM*	-23%	?	-16%	0%
O=C1C=CN(C2OC(CO)C(O)C2O)C(=O)C1 (stereo unspecified)	nt	-9%	-73*	nt	nt
COc1ccc(C2NC(=O)NC(c3ccccc3)=C2c2nc3ccccc3s2)cc1 (stereo unspecified)	-12%	?	-8	15%	-2%
O=C(C[n+]1cc(-c2ccccc2)n2c1CCC2)Nc1nc(-c2ccccc2)cs1	?	-8%	27	119%	-12%
OCCC1CN(Cc2cnc(-c3ccccc3)s2)CCN1C1CCCCC1 (stereo unspecified)	-25%	-13%	?	9%	7%
O=c1c(-c2ccccc2)nc2ccccc2n1C(CCc1ccccc1)c1nc2ccccc2[nH]1 (stereo unspecified)	nt	-8%	-67*	nt	nt
CCOC(=O)C(=CNc1ccc(-c2ccco2)c(Cl)c1)C(=O)OCC	?	-22%	?	24%	-10%
Fc1ccc(C2C3=C(Nc4ncnn42)c2ccccc2OC3c2ccncc2)cc1 (stereo unspecified)	?	-22%	-13	57%	-10%
CCC(C)c1ccc(C2C3=C(Nc4nc(N)[nH]c(=O)c42)c2ccccc2C3=O)cc1 (stereo unspecified)	7.9µM*	11%	-65*	-46%	-7%
CCc1ccccc1NC(=O)CN1CCN(C(=O)CNC(=O)c2ccc(-c3ccccc3)cc2)CC1	11µM*	?	-35	218%	0%
CCn1c(N)c(C(=O)Nc2ccccc2C(=O)OC)sc1=S	10µM*	12%	-1	-20%	0%
S=c1[nH]nc(Cc2ccccc2)n1Cc1ccco1	12%	-23%	-109*	-47%	-12%
CCOC(=O)c1c(NC(=O)c2ccc(S(=O)(=O)N(CC(C)C)CC(C)C)cc2)sc2c1CCN(CC)C2	nt	-17%	-30	nt	-1%
Cc1c(C(=O)NCc2ccc3c(c2)OCO3)cnn1-c1ncc2c(n1)-c1ccccc1CC2	nt	47%	nt	nt	nt
O=C(NN=Cc1c(O)ccc2ccccc12)c1ccncc1	?	3%	-100*	nt	nt
Cc1ccc(NC(=O)Cc2ccc(-n3c(C)nc4cccnc43)cc2)c(Cl)c1	nt	16µM*	+	nt	-2%
c1ccc(N2CCN(c3ncnc4sc5c(c34)CCC5)CC2)cc1	10µM*	-23%	-76*	-10%	-13%
SMILES	HCV inh	FMDV inh	HCMV inh	AmpC inh no detg	AmpC inh detg
Cc1ccc(NS(=O)(=O)c2cccc(C(=O)N3CCN(C(=O)c4ccco4)CC3)c2)cc1	-2%	-19%	0	-15%	-7%
CCc1ccc(NC(=O)c2ccc(F)c(S(=O)(=O)N(C)C3CCCCC3)c2)cc1	nt	?	-98*	nt	0%
COc1cccc(SCc2noc(C(=O)NCCCN3CCOCC3)c2C(=O)NCCCN2CCOCC2)c1	-10%	-16%	-30	nt	nt
CC1CCN(c2nc3ccc(C(=O)O)cc3s2)CC1	25%	?	-78*	-4%	-6%
CCOC(=O)N(C)C[C@H]1OCc2cn(nn2)CCCC(=O)N([C@@H](C)CO)C[C@@H]1C	nt	nt	-2	nt	nt
C[C@@H]1CN([C@@H](C)CO)C(=O)CCCn2cc(nn2)CO[C@H]1CN(C)C(=O)Nc1ccc2c(c1)OCO2	nt	nt	-11	nt	nt
CC(=O)NC1=C(NC2CCS(=O)(=O)C2)C(=O)c2ccccc2C1=O (stereo unspecified)	7.1µM*	-39%	-12	-7%	3%
